TSHR antagonist – human thyrotropin receptor antagonism. P16473. TSHR-expressing cells, TSH-stimulated cAMP HTRF, 2 h; stronger effect = lower value. activity change, negative = inhibition, % at 11.5 µM. actives 0.2% (n = 330,000);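 active = activity change below a set negative limit, meaning inhibition stronger than a set level, cut at about -70% in these data; inconclusive = activity change between two set negative limits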; note: % is set by controls: 0 for no effect and ±100 for the full control effect
Target sequence (P16473 whole entry, looked up): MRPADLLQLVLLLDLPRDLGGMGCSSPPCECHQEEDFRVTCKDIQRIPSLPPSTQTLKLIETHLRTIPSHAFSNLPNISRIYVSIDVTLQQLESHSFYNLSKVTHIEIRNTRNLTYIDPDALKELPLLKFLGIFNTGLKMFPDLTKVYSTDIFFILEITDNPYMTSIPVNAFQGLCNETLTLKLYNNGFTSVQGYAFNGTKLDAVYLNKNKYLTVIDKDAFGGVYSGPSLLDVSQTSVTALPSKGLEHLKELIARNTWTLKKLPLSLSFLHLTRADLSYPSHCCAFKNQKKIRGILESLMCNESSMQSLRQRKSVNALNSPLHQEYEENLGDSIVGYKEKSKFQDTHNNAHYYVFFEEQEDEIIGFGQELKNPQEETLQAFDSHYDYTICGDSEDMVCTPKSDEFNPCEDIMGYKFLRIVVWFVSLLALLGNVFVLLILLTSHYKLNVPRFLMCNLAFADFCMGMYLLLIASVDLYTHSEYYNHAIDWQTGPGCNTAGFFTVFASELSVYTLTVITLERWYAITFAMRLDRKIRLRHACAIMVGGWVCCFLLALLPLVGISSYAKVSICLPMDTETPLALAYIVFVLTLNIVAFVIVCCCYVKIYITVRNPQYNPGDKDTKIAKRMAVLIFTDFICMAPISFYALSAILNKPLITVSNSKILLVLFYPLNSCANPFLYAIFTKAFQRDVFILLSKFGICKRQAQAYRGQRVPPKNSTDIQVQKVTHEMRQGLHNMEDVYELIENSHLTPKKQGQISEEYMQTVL
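Inhibition of cAMP made by TSHR-expressing cells under TSH stimulation (4nM final, EC80; 2 h, 37 deg C) is quantified with a one-step lysis HTRF kit, anti-cAMP cryptate versus cAMP-d2.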
uPA generation – blocks generation of uPA at the cell surface; cell surface uPA generation assay, qHTS; Potency, µM (doses to about 38.3 µM), for inactives: at the highest dose activity change, negative = inhibition, hits mostly inhibitors; actives 0.31% (n = 330,000); AID 540303; active = well fitted inhibition curve with a large enough effect; inconclusive = small, poorly fitted or top-dose-only effect; inactive = no such curve, though single readings can be large or run the other way; tested in mouse RAW 264.7 cells; note: potency is the fitted concentration of half-maximal effect; % is set by controls: 0 for no effect and ±100 for the full control effect; nearly all actives have a fitted effect of over 55% in size
Mm-Cpn inhibitor – M. maripaludis TRiC chaperonin inhibition. purified Mm-Cpn ATPase, ADP Transcreener TR-FRET. Potency, µM (doses to about 76.9 µM), for the others: top-dose activity, negative = inhibition, usual class: inhibitors. actives 0.031% (n = 330,000). AID 504842; active = well fitted inhibition curve with a large enough effect; inconclusive = small, poorly fitted or top-dose-only effect; note: potency is the fitted concentration of half-maximal effect; % is set by controls: 0 for no effect and ±100 for the full control effect; nearly all actives have a fitted effect of over 80% in size
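Measured: ADP formation by purified Mm-CPN. Conditions: 25 nM protein, 10 uM ATP, Tris pH 7.4 with Mg2+, K+ and DTT, 37°C for 30 min. Detection: Transcreener HTRF after 30 min at room temperature.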
gsp ag – agonists of gsp mutant (McCune-Albright syndrome); gsp mutant cells, cAMP HTRF, 30 min; Potency, µM (highest dose often 76.9 µM), for inactives: at the top dose activation (cAMP increase), usual class: activators; actives 0.13% (n = 340,000); AID 624287; active = well fitted activation curve with a large enough effect; inconclusive = small, poorly fitted or top-dose-only effect, or another doubt; inactive = no such curve, though single readings can be large or run the other way; cell line not stated here;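 note: phosphodiesterase inhibitor Ro 20-1724 added with compounds to block cAMP breakdown; potency is the fitted concentration of half-maximal effect; nearly all actives have a fitted effect of over 60% in size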
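Cells in DMEM/10% FBS with G418 were pretreated with compounds in DMSO plus […] (300 uM stock) for 30 min at 37C. cAMP was measured by HTRF (cAMP-d2 plus anti-cAMP antibody-K) after 30 min at room temperature.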
gsp antag – antagonists of gsp mutant (McCune-Albright syndrome). gsp-mutant cells, cAMP HTRF, 30 min. Potency, µM (series often up to 76.9 µM), for inactives: at the highest dose activity change, negative = inhibition, hits mostly inhibitors. actives 0.4% (n = 340,000). AID 624288; calls by dose curve; cell line not stated here;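 note: intracellular cAMP measured with PDE inhibitor Ro 20-1724 present during compound exposure; potency is the fitted concentration of half-maximal effect; % is set by controls: 0 for no effect and ±100 for the full control effect; nearly all actives have a fitted effect of over 65% in size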
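HTRF cAMP read-out (cAMP-d2 plus anti-cAMP antibody-K in lysis buffer, 30 min RT). Before lysis, cells are exposed to compounds with […] for 30 min at 37C in DPBS containing Ca/Mg, BSA and Tween 20.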
CCT modulator – cytosolic chaperonin activity modulation; purified chaperonin ATPase assay, HTRF ADP detection, 30 min; activity change, % (test concentration not listed), hits read low; actives 0.3% (n = 360,000); in the data active = activity change below about -30%; note: % is set by controls: 0 for no effect and ±100 for the full control effect
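TRiC at 40 or 20 nM final (batch-dependent) in 30 mM Tris pH 7.4, 100 mM KCl, 5 mM MgCl2, 1 mM DTT, with compound at single 76 uM and 10 uM ATP, 30 min at 37 deg C. ADP detected by HTRF Transcreener, 665/615 ratio.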
Numbers without * were called inactive; ? = inconclusive; [ ] = remark or other dose. Hits are enriched below; roughly 1.2% of the tested compounds scored in any of these assays.

SMILES	TSHR antagonist	uPA generation	Mm-Cpn inhibitor	gsp ag	gsp antag	CCT modulator
Cn1c(=O)oc2cc(S(=O)(=O)N3CCCc4ccccc43)ccc21	10	2.2µM*	0%	-41%	4%	0
CN1C(=O)C(=Cc2ccc(N3CCCCCC3)cc2)C(=O)N(C)C1=O	5	-1%	-1%	-2%[15.4 µM]	35µM*	0
CCN(CC)Cc1c[nH]c2ccccc12	8	0%	2%	3%	2%	0
N#CC(C#N)=NNc1ccc([N+](=O)[O-])cc1	-76*	13%	-13%	-19%	50µM*	2
CN1CCN(c2ncnc3nc[nH]c23)CC1	28	5%	?	0%	9%	0
O=C1NC(=O)N(Cc2ccc(F)cc2)C(=O)/C1=C\c1ccc(N2CCCC2)cc1	3	0%	-3%	-6%[15.4 µM]	3%	-2
CCC(CC)NCc1c[nH]c2ccccc12	17	4.5µM*	-3%	?	-2%	-2
Cc1nn(Cc2ccccc2Cl)c(C)c1C(=O)OCC(=O)NC1CCS(=O)(=O)C1 (stereo unspecified)	13	4%	2%	-8%	5%	-1
COC(=O)C1=C(c2cccc(OCc3ccccc3)c2)C[C@@H]2CC[C@H]1N2C(=O)NCc1ccc(N(C)C)cc1	2	?	0%	15%	-16%	0
CN(CCc1ccccc1)Cc1c[nH]c2ccccc12	-10	2.2µM*	1%	6%	7%	-2
CCN(CC)S(=O)(=O)c1ccc(NN=C(C#N)C#N)cc1	-70*	-4%	1%	6%	-30%	1
